Most compounds without a hit are left out; they make up all but 6.9% or so of the library.
MCF10A rerep: A quantitative high throughput screen for small molecules that induce DNA re-replication in MCF 10a normal breast cells. 2.9% of 350,000 active. MCF 10A DNA re-replication, Hoechst nuclear intensity, 48 h. AID 624296, 2012. Potency, µM (series often up to 46.1 µM), without a hit: top-dose activity, positive = re-replication, usual class: activators; also: potency is read from the fitted curve at half-maximal effect; % of control where 0% means no effect; nearly all actives have a fitted effect of over 50% in size
SW480 rerep: A quantitative high throughput screen for small molecules that induce DNA re-replication in SW480 colon adenocarcinoma cells; SW480 DNA re-replication, Hoechst DNA content imaging, 48 h; Potency, µM (titrated, usually from 46.1 µM), inactives show top-dose re-replication activation, usual class: activators; 1.8% of 340,000 active; also: potency is read from the fitted curve at half-maximal effect; % of control where 0% means no effect; nearly all actives have a fitted effect of over 55% in size
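DNA re-replication was detected as more nuclei of elevated Hoechst intensity after 48 hr exposure to compound (23 nL pinned per well of 250 cells).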
KB-V1 MDR tox: qHTS assay for MDR1-selective chemotherapeutics: Primary screen using the drug-selected MDR subline cells KB-V1. KB-V1 MDR cells viability, CellTiter-Glo, 72 h. Potency, µM (titrated, usually from 46.1 µM), most hits filed as cytotoxic. 3.4% of 400,000 active. AID 1347076, 2019; also: potency is read from the fitted curve at half-maximal effect; % is scaled to controls: 0 for no effect and ±100 for the full control effect; nearly all actives have a fitted effect of over 60% in size
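Compound-treated KB-V1 multidrug-resistant cells, 72 h, 37 degrees C; viability by CellTiter-Glo. Fitted qHTS curves give the values.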
Giardia killer: Small Molecules that selectively kill Giardia lamblia: qHTS | 0.15% of 340,000 active | AID 540267, 2011 | Giardia lamblia trophozoite viability | activity change, % at 7.66 µM, hits read low; in the data active = activity change below about -80%; inconclusive = between about -30% and that limit;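 also: parasites exposed to compound for two days anaerobically before the ATP read; % is scaled to controls: 0 for no effect and ±100 for the full control effect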
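ATP-content bioluminescence gauges trophozoite survival. Cells (100/well) receive compound and incubate anaerobically for 48 hrs at 37 deg C; detection reagent follows for 15-30 min at room temperature.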
KB-3-1 tox: qHTS assay for MDR1-selective chemotherapeutics: Primary screen using the parental adenocarcinoma cell KB-3-1; KB-3-1 viability, CellTiter-Glo ATP luminescence, 72 h; Potency, µM (highest dose often 46.1 µM), usual class: cytotoxic; 1.4% of 400,000 active; AID 1347075, 2019; also: potency is read from the fitted curve at half-maximal effect; % is scaled to controls: 0 for no effect and ±100 for the full control effect; nearly all actives have a fitted effect of over 60% in size
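KB-3-1 parental drug-naive adenocarcinoma cells in DMEM/10% FBS, incubated 72 h at 37 C with pin-transferred compounds across a concentration series. Viability by CellTiter-Glo luminescence; concentration-response curves fitted after normalization.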
ASM inhibitor: Inhibitors of Secretory Acid Sphingomyelinase (S-ASM): qHTS; 0.006% of 340,000 active; placental ASM, HMU-PC fluorogenic substrate, 60 min; Sphingomyelin phosphodiesterase (Homo sapiens), P17405; Potency, µM (titrated, usually from 57.5 µM), for the others: top-dose activity change, negative = inhibition, usual class: inhibitors; also: potency is read from the fitted curve at half-maximal effect
Target sequence (P17405 47-631 limits assumed): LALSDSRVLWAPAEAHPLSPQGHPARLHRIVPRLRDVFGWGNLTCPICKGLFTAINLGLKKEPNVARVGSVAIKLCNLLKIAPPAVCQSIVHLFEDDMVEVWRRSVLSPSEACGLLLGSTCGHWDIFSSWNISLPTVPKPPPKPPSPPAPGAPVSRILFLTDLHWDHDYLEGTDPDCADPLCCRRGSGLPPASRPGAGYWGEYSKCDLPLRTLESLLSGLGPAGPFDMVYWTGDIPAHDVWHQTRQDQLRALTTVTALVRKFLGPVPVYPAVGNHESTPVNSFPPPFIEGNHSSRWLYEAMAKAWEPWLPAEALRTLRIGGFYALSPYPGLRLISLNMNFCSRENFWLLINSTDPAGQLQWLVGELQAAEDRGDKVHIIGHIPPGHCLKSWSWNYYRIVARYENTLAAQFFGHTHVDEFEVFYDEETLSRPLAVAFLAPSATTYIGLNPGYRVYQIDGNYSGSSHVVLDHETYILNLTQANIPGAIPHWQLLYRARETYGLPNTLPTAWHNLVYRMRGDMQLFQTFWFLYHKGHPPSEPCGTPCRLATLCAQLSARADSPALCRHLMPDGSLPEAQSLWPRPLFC
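Human placenta-derived ASM preincubated with compound 10 min at room temperature, then reacted with 9 uM (final) fluorogenic HMU-PC substrate for 60 min at 37 C. Stop solution raises pH to 10; fluorescence read at Ex 386/Em 447 nm.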
* marks the source's active call; other numbers are inactive results; i = inactive; ? = inconclusive; / = no result shown; [ ] = remark or other dose. Unless noted, calls follow the shape of the dose curve; as a rule, active = well fitted curve in the direction sought with a large enough effect; inconclusive = small, poorly fitted or top-dose-only effect, or another doubt; inactive = no such curve, though single readings can be large; an effect the other way counts as inactive or inconclusive.

SMILES	MCF10A rerep	SW480 rerep	KB-V1 MDR tox	Giardia killer	KB-3-1 tox	ASM inhibitor
O=C(CN1C(=O)CC(c2ccco2)Sc2ccccc21)Nc1cccc(C(F)(F)F)c1 (configuration not stated)	/	/	21µM*	/	?	/
CC(C)C(=O)Nc1ccc(/C=C2\C=Cc3ccccc32)cc1	/	/	i	/	i	/
CC(C)c1nnc(NC(=O)C2CCN(c3cnccn3)CC2)s1	-1%	-1%	23µM*	-7	i	15%
CCn1c(=O)cc(OCC(=O)Nc2nc(C)cs2)c2ccccc21	-4%	-8%	i	7	i	0%
CCCn1c(=N)c(S(=O)(=O)c2ccccc2)cc2c(=O)n3ccccc3nc21	18µM*	1%	i	5	i	21%
N=c1oc2c3c4c(cc2cc1C(=O)Nc1ccccc1)CCCN4CCC3	4.1µM*	1.4µM*	i	3	i	302%
O=C(N/N=C/c1c(O)n(-c2ccccc2Cl)c(=O)c2ccccc12)C1COc2ccccc2O1 (configuration not stated)	21µM*	?	?	18	?	34%
CN(C)S(=O)(=O)N1CCC(Oc2ccc(C(=O)N3C[C@@H]4CCC[C@H]3C4)cc2)CC1	5%	4%	9.2µM*	6	i	2%
O=C(NCCS(=O)(=O)N1CCN(c2ccccc2F)CC1)c1ccc(Cl)cc1	13%	-3%	?	9	i	0%
CC1=C(C(N)=O)C(c2ccccc2F)n2nc(-c3ccc(Cl)cc3)nc2N1 (configuration not stated)	/	/	i	/	i	/
O=C(CSc1nc(Nc2ccccc2)nc(N2CCOCC2)n1)Nc1ccc(Br)cc1F	15µM*	?	i	12	i	-2%
CCC(Sc1nc2ccccc2s1)C(=O)Nc1nnc(C)s1 (configuration not stated)	?	-1%	16µM*	12	i	2%
Cc1[nH]c2ccc(C(=O)Nc3ccc(F)cc3)cc2c1C	/	/	i	/	i	/
O=c1[nH]/c(=C/c2ccc3c(c2)OCO3)c(=O)[nH]/c1=C\c1ccc2c(c1)OCO2	/	/	i	/	?	/
Cc1cccc(NC(=O)c2ccccc2O)c1C	-1%	-18%	16µM*	-10	i	-4%
COc1cccc(C(=O)Nc2ccccc2NC(=O)c2cccc(OC)c2)c1	?	-3%	?	0	i	-1%
CCn1c(=O)n(CC)c2cc(N3CCCCC3)c(NC(=O)Nc3cc(Cl)ccc3OC)cc21	/	/	i	/	i	/
Nc1c(C(=O)c2ccccc2)sc2nsc(SCCN3CCOCC3)c12	13µM*	?	?	10	i	-24%
O=C1CCc2cc(S(=O)(=O)Nc3ccc4ncccc4c3)ccc2N1	/	/	i	/	i	/
O=C(CCC(=O)N1CC2CCCN2c2ccccc21)NCc1cccc(Cl)c1 (configuration not stated)	/	/	i	/	i	/
CC(C)c1cccc(NC(=O)COC(=O)c2ccccc2OCc2cccc(Br)c2)c1	/	/	i	/	?	/
CCCCn1c(=O)n(-c2ccc(Br)cc2F)c(=O)c2c3c(sc21)CN(C(C)=O)CC3	/	/	i	/	i	/
Cc1ccc(-c2[nH]ncc2CNCc2ccccc2)cc1	/	/	i	0	i	/
O=C(NCc1nnc(SCC(=O)N2CCCc3ccccc32)n1-c1ccccc1)c1cccc2ccccc12	18%	11%	16µM*	-4	?	-1%
Cc1ccccc1NC(=O)c1nc(SCc2ccccc2F)ncc1Cl	/	/	i	/	?	/
SMILES	MCF10A rerep	SW480 rerep	KB-V1 MDR tox	Giardia killer	KB-3-1 tox	ASM inhibitor
N#Cc1ccc(COC(=O)c2cccnc2Cl)cc1	-2%	3%	i	-14	i	-18%
O=C(C(=Cc1ccc(F)cc1)C(=O)c1ccccc1)c1ccccc1	/	/	21µM*	/	18µM*	/
CCSc1nnc(NC(=O)CSc2nc3c(c(=O)n2C)SC(C)C3)s1 (configuration not stated)	-4%	3%	2.9µM*	-11	i	-1%
Cc1cnc2c(C)cccc2c1/C=C/c1ccc(N(C)C)cc1	/	/	i	/	?	/
CCN(CC)c1ccc(NC(=O)c2ccccc2F)cc1S(=O)(=O)Nc1ccccc1OC	2%	-79%	9.2µM*	-2	i	-1%
CC(=O)Nc1ccc(NC(=O)c2c(C)nn(-c3ccccc3)c2-n2cccc2)cc1	/	/	i	/	i	/
Cn1c(=O)n(CCc2ccccc2)c(=O)c2c1nc1n2CCCN1Cc1ccccc1	?	-5%	21µM*	-13	i	-19%
CCN(CC)CCCNc1ccc(-c2nnc(-c3ccc(OCC(C)C)cc3)o2)cn1	?	21µM*	?	-1	21µM*	-14%
O=C(NCc1ccc(F)cc1)C1CCCCN1S(=O)(=O)c1ccc(F)cc1 (configuration not stated)	/	/	i	/	i	/
Cc1ccccc1C(=O)Nc1sc2c(c1C(=O)N1CCCCC1)CCC(C)C2 (configuration not stated)	/	/	i	/	i	/
Cc1cc(C)c(N=Cc2c(O)n(-c3nccs3)c(=O)c3ccccc23)c(C)c1	8%	16%	i	6	i	-11%
COc1ccc(CN(C)C(=O)c2cc(-c3ccccc3)nc3ccc(C)cc23)c(OC)c1	/	/	?	/	18µM*	/
Cc1ccc(Cl)cc1-n1ncc2c(NC3CCCCCC3)ncnc21	/	/	?	/	21µM*	/
CCNC(=S)N=Nc1c(O)[nH]c2ccc(C(C)C)cc12	18%	-2%	3.7µM*	-14	i	-15%
CCOC(=O)c1ccc(Oc2nc(C)nc3c2oc2ccccc23)cc1	/	/	?	/	i	/
CCSc1ccc(-c2nn(-c3ccccc3)cc2/C=C(/C#N)C(=O)NCCCOC)cc1	15µM*	?	i	-4	i	i
Cc1cccc(C(=O)Nc2ccccc2OCc2cc(=O)n3c(C)csc3n2)c1	/	/	i	/	i	/
S=C(NCc1ccc2[nH]c3c(c2c1)CCCC3)Nc1ccccc1Cl	3.7µM*	5%	?	-5	?	-13%
